The values that follow come from PubChem BioAssay AID651820 (National Center for Advancing Translational Sciences (NCATS), 2012).

The whole screen tested about 340,000 compounds, of which about 12,000 (3.5%) were called active. Where a call stands in place of a potency, no number is given. Inconclusive results (about 18%) are left out. For the sample, actives were picked, then their nearest neighbours and some compounds at random. Values without a mark were called inactive. The call rests on the fitted dose curve; in most records, active means well fitted inhibition curve with a large enough effect; inconclusive means small, poorly fitted or top-dose-only effect, or another doubt; inactive means no such curve, though single readings can be large or run the other way.
Potency means the concentration at half of the fitted maximal effect.

The assay can be described thus: qHTS Assay for Inhibitors of Hepatitis C Virus (HCV). To be noted: Huh7.5.1 HCVcc-Cre infection, luciferase reporter, 44 h; series mostly up to 41.8 µM. Put shortly:
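Infectious HCV cell culture screen: compound-treated cells (1,000/well, pre-plated 4 h) are infected with HCVcc-Cre at roughly 0.5 moi and grown 44 h. Infection is quantified by luciferase signal after 15 min substrate incubation at room temperature.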
(In general: Quantitative high-throughput screening tests each substance at several concentrations.)
As for `Cc1cc(N2CCCC2)n2nc(C)c(-c3ccccc3)c2n1`, the Potency entry was “inactive”.
Same read-out and setting: the value for `Nc1cccnc1Sc1ccccc1` was “inactive”; that for `c1c2c(cc3sc(N4CCCCC4)nc13)OCCO2` was “inactive”; that for `CON(C)S(=O)(=O)c1ccc2c(c1)NC(=O)C1CCCN21` (centres undefined) was 8.91 µM (active).
Still for that read-out and setting: the value for `Cc1c(C(=O)Nc2ccccn2)oc2ccc(Br)cc12` was “inactive”; that for `CCOC(=O)C1(CCOc2ccccc2)CCN(Cc2cc(OC)c(O)cc2Cl)CC1` was 11.2 µM (active).
`OCCCNc1nccc(-c2cc(Nc3cccc(Cl)c3)ncn2)n1`: the Potency was 2.82 µM (active).
As for `CSc1ncc(Sc2ccccc2)c(C(=O)O)n1`, the Potency entry was “inactive”.
Turning to `CC(C)(C)OC(=O)C[C@@H]1C/C=C\C[C@@H](CC(=O)N[C@@H](CO)Cc2ccccc2)C(=O)N2CCC[C@H]2COC1=O`, the Potency entry is “inactive”.
Still for that read-out and setting: the value for `CC(=O)c1ccc(NC(=O)c2sc3nc4n(c(=O)c3c2C)CCCCC4)cc1` was 11.2 µM (active).
Take `COc1cccc(COC(=O)C2CCN(S(=O)(=O)c3cccs3)CC2)c1OC`: the Potency result is “inactive”.
The same measure, in the same setting: under `CC1=C(C(=O)OCc2ccccc2)C(c2ccc(C(F)(F)F)cc2)NC(=O)N1CCCCCC(=O)O` (centres undefined) stands “inactive”.
Take `O=C(COC(=O)c1cccc(Cl)c1)NC(=O)NCc1ccccc1`: the Potency entry is “inactive”.
In the case of `CCCCn1c(N)c(N(CC(C)C)C(=O)c2ccc(-n3c(C)ccc3C)cc2)c(=O)[nH]c1=O`, the Potency entry is “inactive”.
Still for that read-out and setting: the value for `CN(CC(=O)Nc1ccccc1Cl)C(=O)c1ccccc1SCC(=O)N1CCCC1` was “inactive”; that for `CCCN(CC1CC1)C(=O)COC(=O)c1ccc(C)cc1O` was “inactive”.
Same read-out and setting: the value for `CCCn1c(=N)n(CC(=O)c2ccc(Cl)c(Cl)c2)c2ccccc21` was 10 µM (active).
The same measure, in the same setting: under `CC1=NNC(=O)C1Cc1c(Cl)cccc1Cl` (centres undefined) stands “inactive”.
With `CCOC(=O)Cn1c(SC)nc2sc3c(c2c1=O)CC(C)(C)OC3`, the Potency result was “inactive”.
Turning to `O=C(Nc1cccc(-c2cscn2)c1)C1CCN(Cc2ccsc2)CC1`, the Potency entry is “inactive”.
Same read-out and setting: under `Nc1ccccc1Sc1ccc(C(F)(F)F)cc1[N+](=O)[O-]` stands “inactive”; under `Oc1c(C(c2ccccn2)N2CCOCC2)ccc2cccnc12` (centres undefined), 3.55 µM (active); under `COc1cc(OC)cc(C(=O)NC(C(=O)N2CCC2)C(C)C)c1` (centres undefined), “inactive”.
Regarding `CC(C)(C)S(=O)(=O)N1Cc2cc(CO)cc(CCO)c2[C@H]1CCO`, the Potency entry was “inactive”.
Regarding `CCc1nn(CCCN2CCN(c3cccc(Cl)c3)CC2)c(=O)n1CCOc1ccccc1`, the Potency was 10 µM (active).
The same measure, in the same setting: the value for `NS(=O)(=O)c1ccc(CCNC(=O)COC(=O)COc2cccc(C(F)(F)F)c2)cc1` was “inactive”; that for `O=C(/C=C/c1ccccc1[N+](=O)[O-])OC1CCCCC1=O` (centres undefined) was “inactive”.
With `CCn1c(Cc2ccccc2)nnc1SCc1nc2ccccc2c(=O)[nH]1`, the Potency entry was “inactive”.
Still for that read-out and setting: the value for `Cc1cc(C(C)(C)C)n2nc(C)c(-c3ccccc3)c2n1` was “inactive”; that for `O=C1/C(=C\c2cccnc2)CN(Cc2ccccc2)C/C1=C\c1cccnc1` was 6.31 µM (active).
`O=C(CC(O)(C(F)(F)F)C(F)(F)F)Nc1ccc(Cl)c(Cl)c1`: the Potency was 5.01 µM (active).
`CN(CC(=O)Nc1ccc(N2CCOCC2)cc1)CC(=O)Nc1ccccc1[N+](=O)[O-]`: the Potency entry is “inactive”.
On the same count and under the same terms, the value for `Oc1ccc(/C=N/Nc2ccc(C(F)(F)F)cn2)cc1O` was 3.55 µM (active).
Turning to `CCN(CC)CCNC(=O)c1ccc(NS(=O)(=O)c2ccc3c(c2)OCCO3)cc1`, the Potency result was “inactive”.
Still for that read-out and setting: the value for `O=C(Nc1ccc(CSc2ccccc2)cc1)c1ccc(CN2CCOCC2)cc1` was 3.16 µM (active); that for `O=[N+]([O-])c1ccc(N2CCN(S(=O)(=O)c3ccc4ccccc4c3)CC2)cc1NCc1ccco1` was “inactive”; that for `CCC1CCCCN1C(=S)NC(=O)c1ccco1` (centres undefined) was “inactive”.
Take `Cc1cccc(-c2ncc(CN3CCC(CO)(CCCc4ccccc4)CC3)cn2)c1`: the Potency was 10 µM (active).
The same measure, in the same setting: the value for `COc1ccc(OC)c(/C=N/NC(=O)c2ccc[n+](CC(=O)c3ccccc3)c2)c1` was “inactive”.
Same read-out and setting: under `CCCn1c(C(=O)c2ccccc2OC)nc2ccccc21` stands “inactive”; under `CCOC(=O)CCC(NC(=O)c1ccc(CNc2nc3cc(C(F)(F)F)ccc3nc2C(=O)OCC)cc1)C(=O)OCC` (centres undefined), “inactive”; under `COc1ccccc1Cn1c(=S)[nH]c2cc(C(=O)N3CCN(C)CC3)ccc2c1=O`, “inactive”.
On to `COc1ccc(-c2nc(CS(=O)(=O)CC(=O)NCc3cccc(Br)c3)c(C)o2)cc1`, for which the Potency result is “inactive”.
With `NC(=O)c1ccc(CN2CCC(Cc3ccccc3)CC2)cc1`, the Potency was 11.2 µM (active).
For `Cc1cccc(N2CCN(Cc3nc(C4CC4)no3)CC2)n1`, the Potency result is “inactive”.
Consider `CCOC(=O)CCCN1CC(O)=C(c2nc3ccccc3s2)C1=N`, for which the Potency entry was “inactive”.
Take `CCOc1cc(N2CCOCC2)c(OCC)cc1NC(=O)C1=NN(c2cccc(C)c2)C(=O)CC1`: the Potency result is “inactive”.
Same read-out and setting: the value for `CN(CC(=O)Nc1cccc(F)c1)C(=O)CC1CCCC1` was “inactive”; that for `Brc1ccc(CN2CC[C@H]3C=CCc4cccc(c43)C2)cc1` was “inactive”.
The same measure, in the same setting: the value for `O=C(Nc1ccccc1-c1ccccc1)c1cccs1` was “inactive”; that for `O=C(NNC(=O)c1cc(-c2ccccc2Cl)nc2ccccc12)c1csc(N2CCOCC2)n1` was “inactive”; that for `CN1C(c2ccc(F)cc2)=CS/C1=C(/C#N)c1nnc2n1-c1ccccc1SC2` was “inactive”.
For `O=C(CNCc1cccs1)Nc1cc(S(=O)(=O)N2CCCC2)ccc1Cl`, the Potency is 10 µM (active).
Same read-out and setting: the value for `CC(C)(Oc1ccc(Cl)cc1)C(=O)OCC(=O)NCCc1ccc(S(N)(=O)=O)cc1` was “inactive”; that for `CCOC(=O)Nc1ccc2c(c1)N(C(=O)CCN1CCN(CCO)CC1)c1ccccc1CC2` was “inactive”; that for `COc1ccc(CCNC(=O)COC(=O)c2ncc(Cl)c(Cl)c2Cl)cc1OC` was “inactive”.
Same read-out and setting: the value for `COc1ccc(S(=O)(=O)NCCOc2ccccc2)cc1F` was “inactive”; that for `CCC(=O)N1CCc2cc(Br)c(S(=O)(=O)NCCN3CCCCC3CC)cc21` (centres undefined) was “inactive”.
Still for that read-out and setting: the value for `COc1ccc(-n2nc3c(N4CCC(C(=O)NCc5ccccc5)CC4)nnc(C)c3c2C)cc1` was “inactive”.
Take `CC(=O)C(CC(=O)N1CCCC1)C(=O)Nc1ccc(Cl)cc1` (centres undefined): the Potency entry is “inactive”.
On the same count and under the same terms, the value for `C/C(=N\NC(=S)Nc1ccc(C)cc1)c1cc2ccccc2o1` was 10 µM (active); that for `COc1ccc(CCC(=O)N2CCN(S(=O)(=O)c3ccc(OC)cc3)CC2)cc1` was “inactive”; that for `COCC(=O)N1CCc2ccc(NC(=O)c3ccccc3Cl)cc2C1` was “inactive”.
As for `CCOc1ncccc1C(=O)Nc1ccc2c(c1)OCCO2`, the Potency entry was “inactive”.
For `O=C(Cc1ccc(NC(=O)C2CCCN(C(=O)CCc3ccccc3)C2)cc1)Nc1ccc(C(=O)N2CCOCC2)cc1` (centres undefined), the activity change, negative = inhibition was -13.7% [at 8.37 µM].
For `COc1c(C)cccc1C(=O)Nc1cc(Cl)ccc1N1CCOCC1`, the Potency entry is “inactive”.
With `O=[N+]([O-])c1ccc(N2CCSCC2)cc1O`, the Potency entry was “inactive”.
Regarding `O=C(NC(=S)Nc1ccc(S(=O)(=O)N2CCOCC2)cc1)c1ccccc1[N+](=O)[O-]`, the Potency result is “inactive”.
Take `CCN(CC)C(CNC(=O)CSc1nnnn1-c1cccc(F)c1)c1ccco1` (centres undefined): the Potency was 25.1 µM (active).
For `Cc1cccc(NC(=O)c2cccc(C(F)(F)F)c2)c1`, the Potency entry is “inactive”.
Take `CC[C@]1(C(=O)OC)[C@H]2C(=O)N(Cc3ccccc3)C(=O)[C@H]2[C@H]2CN=C(SCc3ccc(C#N)cc3)N21`: the activity change, negative = inhibition was -29.6% [at 8.37 µM].
On to `CN(C)c1ccc(/C=N\S(=O)(=O)c2ccccc2)cc1`, for which the Potency entry was “inactive”.
For the molecule `CCOc1cc(N2CCOCC2)c(OCC)cc1NC(=O)COC(=O)[C@H](Cc1c[nH]c2ccccc12)NC(C)=O`, the Potency entry was “inactive”.
The same measure, in the same setting: the value for `COc1ccccc1N1CC(O)=C(c2nc3ccccc3s2)C1=N` was 11.2 µM (active).
The same measure, in the same setting: the value for `COc1ccccc1C(=O)OCC(=O)Nc1cccc(S(=O)(=O)NC2=NCCCCC2)c1` was “inactive”.
On the same count and under the same terms, under `COc1ccc(C)cc1S(=O)(=O)NC1CCCCC1` stands “inactive”; under `O=C(NCC1(N2CCCCC2)CCCCC1)c1ccc(NS(=O)(=O)c2ccc(F)cc2)cc1`, “inactive”.
For `O=C(COC(=O)c1cc(S(=O)(=O)N2CCOCC2)ccc1F)NC1CC1`, the Potency entry is “inactive”.
The same measure, in the same setting: the value for `COc1ccccc1C(=O)COC(=O)COc1ccc(C#N)cc1` was “inactive”; that for `Cc1csc(=O)n1CC(=O)Nc1ccc(S(C)(=O)=O)cc1` was “inactive”; that for `Cc1ccc(S(=O)(=O)N2[C@@H](c3cccc(Cl)c3)C(C(=O)O)=CC[C@H]2c2ccc(Cl)c(Cl)c2)cc1` was “inactive”.
Take `Cc1c(NC(=O)C(C)Oc2cccc(Cl)c2)c(=O)n(-c2ccccc2)n1C` (centres undefined): the Potency result was “inactive”.
Take `CCOC(=O)c1sc(N)c(C#N)c1COC(=O)C1=COCCO1`: the Potency entry was “inactive”.
The same measure, in the same setting: under `Cc1ccn(-c2cccc(-n3ccc(C)n3)n2)n1` stands “inactive”; under `COc1ccc(NC(=O)CCCNC(=O)Cn2cnc3sc4c(c3c2=O)CCCC4)cc1OC`, “inactive”.
Same read-out and setting: under `CCCCNS(=O)(=O)CCNCc1ccccc1OC` stands “inactive”; under `c1csc(-c2cn3c(n2)SCC3)c1`, “inactive”; under `O=C(/C=C/c1ccco1)Nc1ccc(Oc2ccccc2)cc1`, 14.1 µM (active).
Same read-out and setting: the value for `COc1ccc(S(=O)(=O)N2CCOCC2)cc1NC(=O)CSc1nnc(NC2CC2)s1` was “inactive”; that for `O=C(CCNS(=O)(=O)c1ccccc1)NCCCc1ccccc1` was “inactive”; that for `Cc1ccc(OCCC(=O)Nc2ccc(S(=O)(=O)Nc3nccs3)cc2)cc1` was “inactive”.
With `N#Cc1cc([N+](=O)[O-])ccc1NC(=O)COC(=O)c1cnccn1`, the Potency result is “inactive”.
On the same count and under the same terms, the value for `CCCCOC(=O)Cn1c(=O)n(CC(=O)OCCCC)c2cc(C)ccc21` was “inactive”; that for `O=C(Nc1ccc(F)cc1)C(=O)c1cn(CC(=O)N2CCOCC2)c2ccccc12` was “inactive”; that for `Cc1cccc(OCC(O)CN2CCN(CCN3C(=O)c4cccc5cccc(c45)C3=O)CC2)c1C` (centres undefined) was 8.91 µM (active).
Still for that read-out and setting: the value for `COc1ccc(S(=O)(=O)N2CCc3ccccc32)cc1C(=O)Nc1cc(S(C)(=O)=O)ccc1Cl` was “inactive”; that for `COc1cc(/C=C/CNC[C@H]2O[C@@H](n3cnc(C(N)=O)n3)[C@H](O)[C@@H]2O)ccc1O` was “inactive”; that for `COc1ccccc1OCc1nc2ccccc2s1` was “inactive”.
The same measure, in the same setting: under `CCC1Nc2ncnc(N3CCN(c4ccccc4)CC3)c2N(Cc2ccc(Cl)cc2)C1=O` (centres undefined) stands “inactive”.
